RGS16-Gao: modulators of RGS16 binding to Galphao, primary screen, biochemical, human proteins, multiplexed bead flow cytometry; Regulator of G-protein signaling 16 (Homo sapiens) + Guanine nucleotide-binding protein …; bead-based flow cytometry RGS16-Galphao binding, fluorescence; actives lie on both sides; binding response (% of control), % at 10 µM; hit rate 0.38% among 220,000; call rule not given here;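 also: Galphao activated by GDP with aluminum fluoride before binding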
Avidin bead fluor: green autofluorescence of compounds with avidin beads – biophysical, 488/530 nm, flow cytometry, artefact control, profiling panel; compound fluorescence 488/530 nm; hits give high values; fluorescence (KMESF) at 10 µM; hit rate 0.38% among 220,000; AID 1775, 2009; in the data active = fluorescence above about 47
GSH bead fluor: compound fluorescence on glutathione beads, profiling panel, artefact control, biophysical, 488/530 nm, flow cytometry | hit rate 0.25% among 190,000 | GSH beads flow cytometry, compound fluorescence 488/530 nm; hits give high values | AID 1776, 2009 | fluorescence (KMESF) at 10 µM; in the data active = fluorescence above about 89;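 also: glutathione beads carrying GST-tagged Bcl family fusion proteins plus one bare bead set; values are compound well signal with DMSO vehicle wells as background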
RGS8-Gao reg: RGS8-Galphao binding modulators, primary screen, biochemical, multiplexed bead flow cytometry | Guanine nucleotide-binding protein G(o) subunit alpha (Homo sapiens), P09471 | actives lie on both sides | response (percent of control binding), % at 10 µM | hit rate 0.34% among 220,000 | AID 1423, 2008; in the data active = response below about 60% or above about 140%; inactive = in between;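 also: Galphao activated as the GDP aluminium fluoride complex binding bead-coupled RGS8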
Target sequence (P09471 whole entry, looked up): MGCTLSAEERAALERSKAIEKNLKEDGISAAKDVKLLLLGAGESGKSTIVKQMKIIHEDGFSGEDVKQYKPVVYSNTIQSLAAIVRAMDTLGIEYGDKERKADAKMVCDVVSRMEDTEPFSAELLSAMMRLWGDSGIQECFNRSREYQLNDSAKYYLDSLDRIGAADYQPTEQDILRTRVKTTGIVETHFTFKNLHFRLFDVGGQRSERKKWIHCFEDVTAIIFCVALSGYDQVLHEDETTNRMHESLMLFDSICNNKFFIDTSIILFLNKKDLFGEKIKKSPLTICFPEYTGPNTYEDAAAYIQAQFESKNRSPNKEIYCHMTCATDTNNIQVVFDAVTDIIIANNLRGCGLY
RGS4-Gao reg: modulators of RGS4 binding to Galphao, primary screen, biochemical, multiplexed bead flow cytometry | hit rate 0.33% among 220,000 | Guanine nucleotide-binding protein G(o) subunit alpha (Homo sapiens), P09471 | actives lie on both sides | binding response (% of control), % at 10 µM; in the data active = binding response below about 49% or above about 150%; inactive = in between;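 also: fluorescent Galphao activated with aluminum fluoride binding bead-coupled RGS4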
RGS7-Gao reg: RGS7-Galphao binding modulators, primary screen, biochemical, multiplexed bead flow cytometry. hit rate 0.35% among 220,000. actives lie on both sides. binding response (% of control), % at 10 µM. AID 1439, 2008; in the data active = binding response below about 49% or above about 150%; inconclusive = no clear call, values can overlap the other calls; inactive = in between;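 also: fluorescent Galphao held in activated GDP-AlF4 state binding bead-coupled RGS7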
* marks the source's active call; other numbers are inactive results; u = inconclusive; x = no result given; + = active, no number; [ ] = dose if it differs, or a comment. Most compounds without a hit are left out; they make up all but 1.2% or so of the library.

SMILES	RGS16-Gao	Avidin bead fluor	GSH bead fluor	RGS8-Gao reg	RGS4-Gao reg	RGS7-Gao reg
CC(C)c1ccc2c(c1)C(c1ccc(N3CCOCC3)cc1)=NNC(c1cccs1)=N2	100.9	10	8	101.8	102.5	100.0
COc1cc(-c2nnc(Sc3ccc(C(F)(F)F)cc3[N+](=O)[O-])o2)cc(OC)c1OC	103.5	72*	19	103.0	106.3	105.9
Cc1ccc(OCCC(=O)OCC(=O)Nc2ccc(Cl)cn2)cc1	96.2	7	272*	98.0	98.4	94.7
COc1cccc(N=C2SC(CC(=O)Nc3ccccc3)C(=O)N2Cc2ccccn2)c1 (stereo unspecified)	100.7	11	17	98.9	100.2	u
O=C(Nc1ccc(F)cc1)NC1(C(=O)NCc2cccs2)CCCCC1	125.7	10	24	105.2	109.1	104.1
CSc1ccccc1NC(=O)CN(C)CC(=O)Nc1c(F)cccc1F	105.5	58*	11	103.3	131.8	120.8
O=C(NCC(=O)N(c1cccnc1)C(C(=O)NC1CCCC1)c1ccco1)c1cccs1 (stereo unspecified)	100.6	57*	28	101.1	104.9	113.1
CC(C)c1ccc2c(c1)C1Cc3ccccc3C1N2 (stereo unspecified)	100.4	11	13	99.3	100.8	101.0
COc1ccccc1Nc1nc(N)nc(CN2CCC(C)CC2)n1	96.1	6	17	96.8	96.5	97.5
O=C(NN1C(=O)c2ccccc2C1=O)c1ccc2c(c1)C(=O)N(CC1CCCO1)C2=O (stereo unspecified)	110.5	52*	x	103.7	112.5	u
O=C(CSc1nnc(-c2ccco2)o1)NC(=O)C1COc2ccccc2O1 (stereo unspecified)	6.4	3	245*	71.0	70.1	77.0
CCCc1cc(-c2nc(-c3ccc(Cl)cc3)cs2)ccn1	86.8	7	33	99.9	100.5	101.1
O=C(COC(=O)C1CCCCC1)Nc1ccc(S(=O)(=O)N2CCOCC2)cc1	106.1	25	18	104.7	103.0	101.8
CCC(COC)NCc1cn(-c2ccc(OC)cc2)nc1-c1cccc(F)c1 (stereo unspecified)	102.1	10	14	99.8	100.2	93.0
CCCCn1nnnc1SCC(=O)Nc1ccc(N(C)C)cc1	98.9	10	58	102.9	101.7	102.0
C=CCNC(=O)/C(=C\C=C\c1ccccc1)NC(=O)c1ccc(OCCCC)cc1	1.7*	-2	19	11.6*	20.1*	13.2*
CCOc1ccc(NC(=S)Nc2ccc(OC(F)(F)F)cc2)cc1	99.9	5	146*	100.9	98.1	98.2
COc1ccc(NC(=O)c2cccn(CC=C(C)C)c2=O)cc1	112.1	21	10	104.0	109.7	105.5
CCOc1ccc(N2C(=O)/C(=C/c3cccs3)N(C)C2=S)cc1	104.3	2	5	102.3	100.0	104.9
CSc1ccccc1NS(=O)(=O)c1ccccc1	104.0	48*	21	102.5	101.5	104.4
Cc1nc2ccccc2n1CCCOc1ccccc1	107.6	5	29	102.6	101.6	102.0
O=C(NNS(=O)(=O)c1ccc(F)cc1)c1ccc(S(=O)(=O)N2CCCCC2)cc1	112.3	4	8	100.5	103.0	100.5
COc1cc(NC(=O)CSc2nnc(C)s2)cc(OC)c1OC	103.0	8	19	101.4	102.8	102.4
CCCNC(=O)Nc1nccs1	99.0	57*	24	101.0	101.0	105.3
O=C(Cn1cccc1C(=O)c1ccccc1)NCc1ccc(Cl)cc1	102.6	11	20	100.1	101.1	99.5
CCOC(=O)c1ccc(S(=O)(=O)N2CCN(CC(=O)NC(=O)NC3CCCCC3)CC2)cc1	185.2*[activator]	14	30	152.5*[activator]	187.9*[activator]	175.8*[activator]
Cc1ccc(-c2nnn(CC(=O)Nc3nnc(C(C)C)s3)n2)cc1	105.2	12	15	104.3	105.0	103.8

Screening results (PubChem BioAssay)
